Values joined by “and” are separate entries in the source; they are usually repeats but may differ in a detail not shown here. Equal values may be shown once. Among all 5,500 compounds or so, about 2,000 (36%) were called active. Another 18% or so got no clear call; they are omitted. This is one part of the list. Unmarked numbers belong to inactive results. No stated cut-off is given here; in the data, active means normalized growth mostly below about 0.91 (no sharp cut-off); inconclusive means no clear call, values can overlap the other calls; inactive means mostly above about 0.92.
Test: chemical genetic growth profiling, strain panel (AID 1159580);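 further: tested at 20 µM; growth read once vehicle control cultures reached saturation at 30 °C; 1 = growth at the plate median or of vehicle wells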
Settings: S. cerevisiae deletion strains, growth OD
[1] = locus YAR019C, strain CDC15, stronger effect = lower value
[2] = locus YBL105C, strain PKC1, stronger effect = lower value
[3] = locus YBR135W, strain CKS1, stronger effect = lower value
[4] = locus YBR136W, strain MEC1, stronger effect = lower value
[5] = locus YBR160W, strain CDC28, stronger effect = lower value
[6] = locus YDL017W, strain CDC7, stronger effect = lower value
[7] = locus YDL028C, strain MPS1, stronger effect = lower value
[8] = locus YDL101C, strain DUN1, stronger effect = lower value
[9] = locus YDL108W, strain KIN28, stronger effect = lower value
[10] = locus YDL132W, strain cdc53, stronger effect = lower value
[11] = locus YDL214C, strain PRR2, stronger effect = lower value
[12] = locus YDR052C, strain DBF4, stronger effect = lower value
[13] = locus YDR054C, strain cdc34, stronger effect = lower value
[14] = locus YDR226W, strain ADK1, stronger effect = lower value
[15] = locus YDR477W, strain SNF1, stronger effect = lower value
[16] = locus YER123W, strain YCK3, stronger effect = lower value
[17] = locus YER133W, strain GLC7, stronger effect = lower value
[18] = locus YFL009W, strain cdc4, stronger effect = lower value
[19] = locus YFL029C, strain CAK1, stronger effect = lower value
[20] = locus YFR003C, strain YPI1, stronger effect = lower value
[21] = locus YFR019W, strain FAB1, stronger effect = lower value
[22] = locus YFR028C, strain CDC14, stronger effect = lower value
[23] = locus YGR040W, strain KSS1, stronger effect = lower value
[24] = locus YGR052W, strain FMP48, stronger effect = lower value
[25] = locus YGR092W, strain DBF2, stronger effect = lower value
[26] = locus YHR030C, strain SLT2, stronger effect = lower value
[27] = locus YHR079C, strain IRE1, stronger effect = lower value
[28] = locus YHR082C, strain KSP1, stronger effect = lower value
[29] = locus YHR205W, strain SCH9, stronger effect = lower value
[30] = locus YIL147C, strain SLN1, stronger effect = lower value
[31] = locus YJL095W, strain BCK1, stronger effect = lower value
[32] = locus YJL128C, strain PBS2, stronger effect = lower value
[33] = locus YJL157C, strain FAR1, stronger effect = lower value
[34] = locus YJR016C, strain ILV3, stronger effect = lower value
[35] = locus YJR066W, strain TOR1 (second series), stronger effect = lower value
[36] = locus YJR066W, strain TOR1, stronger effect = lower value
[37] = locus YKL048C, strain ELM1, stronger effect = lower value
[38] = locus YKL067W, strain YNK1, stronger effect = lower value
[39] = locus YKL101W, strain HSL1, stronger effect = lower value
[40] = locus YKL193C, strain SDS22, stronger effect = lower value
[41] = locus YKL203C, strain TOR2, stronger effect = lower value
[42] = locus YLR113W, strain HOG1, stronger effect = lower value
[43] = locus YLR133W, strain CKI1, stronger effect = lower value
[44] = locus YLR403W, strain SFP1, stronger effect = lower value
[45] = locus YML070W, strain DAK1, stronger effect = lower value
[46] = locus YMR001C, strain CDC5, stronger effect = lower value
[47] = locus YMR205C, strain PFK2 (second series), stronger effect = lower value
[48] = locus YMR277W, strain FCP1, stronger effect = lower value
[49] = locus YNL006W, strain LST8, stronger effect = lower value
[50] = locus YNL020C, strain ARK1, stronger effect = lower value
[51] = locus YNL161W, strain CBK1, stronger effect = lower value
[52] = locus YNL183C, strain NPR1, stronger effect = lower value
[53] = locus YNL207W, strain RIO2, stronger effect = lower value
[54] = locus YNL222W, strain SSU72, stronger effect = lower value
[55] = locus YNL307C, strain MCK1 (second series), stronger effect = lower value
[56] = locus YOL078W, strain AVO1, stronger effect = lower value
[57] = locus YOL136C, strain PFK27, stronger effect = lower value
[58] = locus YOR061W, strain CKA2, stronger effect = lower value
[59] = locus YOR119C, strain RIO1, stronger effect = lower value
[60] = locus YOR231W, strain MKK1, stronger effect = lower value
[61] = locus YOR329C, strain SCD5, stronger effect = lower value
[62] = locus YPL031C, strain PHO85, stronger effect = lower value
[63] = locus YPL153C, strain RAD53, stronger effect = lower value
[64] = locus YPL204W, strain HRR25, stronger effect = lower value
[65] = locus YPL209C, strain IPL1, stronger effect = lower value
[66] = locus YPL256C, strain CLN2, stronger effect = lower value
[67] = locus YPR025C, strain CCL1, stronger effect = lower value
[68] = locus YPR106W, strain ISR1, stronger effect = lower value
[69] = locus YPR111W, strain DBF20, stronger effect = lower value
[70] = strain NNK1, stronger effect = lower value
[71] = strain TSCII, stronger effect = lower value
[72] = locus YGR078C, strain PAC10, stronger effect = lower value
[73] = locus YGR229C, strain SMI1, stronger effect = lower value
[74] = locus YJR075W, strain HOC1, stronger effect = lower value
[75] = locus YMR263W, strain SAP30, stronger effect = lower value
[76] = locus YMR307W, strain GAS1, stronger effect = lower value
[77] = locus YNL153C, strain GIM3, stronger effect = lower value
[78] = locus YNL322C, strain KRE1, stronger effect = lower value
[79] = locus YPL055C, strain LGE1, stronger effect = lower value

O=C(NCc1ccc(F)c(Cl)c1)Nc1csc([N+](=O)[O-])c1
normalized growth [1]: 0.984 | normalized growth [2]: 0.979 | normalized growth [3]: 0.987 | normalized growth [4]: 0.965 | normalized growth [5]: 0.981 | normalized growth [6]: 0.981 | normalized growth [7]: 0.98 | normalized growth [8]: 0.984 | normalized growth [9]: 0.975 | normalized growth [10]: 0.989 | normalized growth [11]: 0.975 | normalized growth [12]: 0.985 | normalized growth [13]: 0.989 | normalized growth [14]: 0.986 | normalized growth [15]: 0.977 | normalized growth [16]: 0.917 | normalized growth [17]: 0.965 | normalized growth [18]: 0.989 | normalized growth [19]: 0.967 | normalized growth [20]: 0.984 | normalized growth [21]: 0.951 | normalized growth [22]: 0.977 | normalized growth [23]: 0.976 | normalized growth [24]: 1.02 | normalized growth [25]: 0.96 | normalized growth [26]: 0.906 | normalized growth [27]: 0.958 | normalized growth [28]: 0.99 | normalized growth [29]: 0.932 | normalized growth [30]: 0.983 | normalized growth [31]: 0.963 | normalized growth [32]: 0.957 | normalized growth [33]: 0.987 | normalized growth [34]: 0.99 | normalized growth [35]: 0.952 | normalized growth [36]: 0.987 | normalized growth [37]: 0.98 | normalized growth [38]: 0.973 | normalized growth [39]: 0.947 | normalized growth [40]: 0.987 | normalized growth [41]: 1.03 | normalized growth [42]: 0.922 | normalized growth [43]: 0.962 | normalized growth [44]: 0.948 | normalized growth [45]: 0.938 | normalized growth [46]: 0.99 | normalized growth [47]: 0.962 | normalized growth [48]: 0.991 | normalized growth [49]: 0.993 | normalized growth [50]: 0.972 | normalized growth [51]: 0.983 | normalized growth [52]: 0.957 | normalized growth [53]: 0.981 | normalized growth [54]: 0.988 | normalized growth [55]: 0.973 | normalized growth [56]: 0.983 | normalized growth [57]: 0.942 | normalized growth [58]: 0.966 | normalized growth [59]: 1.01 | normalized growth [60]: 0.939 | normalized growth [61]: 0.981 | normalized growth [62]: 0.983 | normalized growth [63]: 0.969 | normalized growth [64]: 0.981 | normalized growth [65]: 0.981 | normalized growth [66]: 0.916 | normalized growth [67]: 0.989 | normalized growth [68]: 0.978 | normalized growth [69]: 0.977 | normalized growth [70]: 0.99 | normalized growth [71]: 0.981

CC(=O)c1csc([N+](=O)[O-])c1
normalized growth (locus YAL013W, strain DEP1, stronger effect = lower value): 1.01 | normalized growth (locus YBR229C, strain ROT2, stronger effect = lower value): 1.02 | normalized growth [8]: 0.951 | normalized growth (locus YDL134C, strain PPH21, stronger effect = lower value): 1 | normalized growth (locus YDR150W, strain NUM1, stronger effect = lower value): 0.921 | normalized growth (locus YEL061C, strain CIN8, stronger effect = lower value): 1.02 | normalized growth [72]: 0.975 | normalized growth [73]: 1.01 | normalized growth [26]: 1.08 | normalized growth (locus YHR087W, strain rtc3, stronger effect = lower value): 1.02 | normalized growth (locus YJL187C, strain SWE1, stronger effect = lower value): 0.983 | normalized growth (locus YJR043C, strain POL32, stronger effect = lower value): 1 | normalized growth [74]: 0.99 | normalized growth (locus YKL190W, strain CNB1, stronger effect = lower value): 1.01 | normalized growth (locus YLR039C, strain RIC1, stronger effect = lower value): 1 | normalized growth (locus YLR058C, strain SHM2 (second series), stronger effect = lower value): 0.998 | normalized growth (locus YLR085C, strain ARP6, stronger effect = lower value): 0.89 | normalized growth (locus YLR262C, strain YPT6, stronger effect = lower value): 0.976 | normalized growth (locus YML094W, strain GIM5, stronger effect = lower value): 1.02 | normalized growth (locus YMR219W, strain ESC1, stronger effect = lower value): 0.996 | normalized growth [75]: 1.01 | normalized growth [76]: 1.03 | normalized growth [77]: 0.947 | normalized growth (locus YNL298W, strain CLA4 (second series), stronger effect = lower value): 1.02 | normalized growth [78]: 1.01 | normalized growth (locus YNR030W, strain Alg12, stronger effect = lower value): 1.02 | normalized growth [79]: 0.996 | normalized growth (locus YPL241C, strain CIN2, stronger effect = lower value): 1.09 | normalized growth (locus YPR135W, strain CTF4, stronger effect = lower value): 0.988

O=C(Nc1ccc(Cl)cc1)c1csc([N+](=O)[O-])c1
normalized growth [1]: 0.92 | normalized growth [2]: 0.93 | normalized growth [3]: 0.931 | normalized growth [4]: 0.927 | normalized growth [5]: 0.933 | normalized growth [6]: 0.938 | normalized growth [7]: 0.922 | normalized growth [8]: 0.943 | normalized growth [9]: 0.929 | normalized growth [10]: 0.908 | normalized growth [11]: 0.874 | normalized growth [12]: 0.936 | normalized growth [13]: 0.901 | normalized growth [14]: 0.923 | normalized growth [15]: 0.803 | normalized growth [16]: 0.795 | normalized growth [17]: 0.764 | normalized growth [18]: 0.913 | normalized growth [19]: 0.919 | normalized growth [20]: 0.924 | normalized growth [21]: 0.918 | normalized growth [22]: 0.915 | normalized growth [23]: 0.797 | normalized growth [24]: 0.826 | normalized growth [25]: 0.545 | normalized growth [26]: 0.583 (active) | normalized growth [27]: 0.764 | normalized growth [28]: 0.891 | normalized growth [29]: 0.786 | normalized growth [30]: 0.923 | normalized growth [31]: 0.697 | normalized growth [32]: 0.935 | normalized growth [33]: 0.827 | normalized growth [34]: 0.926 | normalized growth [35]: 0.752 | normalized growth [36]: 0.759 | normalized growth [37]: 0.874 | normalized growth [38]: 0.894 | normalized growth [39]: 0.894 | normalized growth [40]: 0.92 | normalized growth [41]: 0.857 | normalized growth [42]: 0.596 (active) | normalized growth [43]: 0.873 | normalized growth [44]: 0.79 | normalized growth [45]: 0.832 | normalized growth [46]: 0.92 | normalized growth [47]: 0.862 | normalized growth [48]: 0.914 | normalized growth [49]: 0.921 | normalized growth [50]: 0.863 | normalized growth [51]: 0.933 | normalized growth [52]: 0.829 | normalized growth [53]: 0.908 | normalized growth [54]: 0.919 | normalized growth [55]: 0.818 | normalized growth [56]: 0.923 | normalized growth [57]: 0.861 | normalized growth [58]: 0.882 | normalized growth [59]: 0.86 | normalized growth [60]: 0.825 | normalized growth [61]: 0.924 | normalized growth [62]: 0.773 | normalized growth [63]: 0.795 | normalized growth [64]: 0.757 | normalized growth [65]: 0.926 | normalized growth [66]: 0.712 (active) | normalized growth [67]: 0.929 | normalized growth [68]: 0.94 | normalized growth [69]: 0.925 | normalized growth [70]: 0.944 | normalized growth [71]: 0.928

c1ccc(C2CN3CCSC3=N2)cc1 (configuration not stated)
normalized growth (locus YAL040C, strain CLN3, stronger effect = lower value): 0.985 and 1 | normalized growth (locus YCL061C, strain MRC1 (second series), stronger effect = lower value): 0.997 and 1.02 | normalized growth (locus YDR363W, strain ESC2, stronger effect = lower value): 1.02 and 1.04 | normalized growth (locus YER002W, strain NOP16, stronger effect = lower value): 0.991 and 1.03 | normalized growth [72]: 1 | normalized growth [73]: 1.04 | normalized growth [74]: 1.04 and 1.01 | normalized growth [75]: 1.01 | normalized growth [76]: 1.02 and 1 | normalized growth [77]: 1.02 | normalized growth (locus YNL175C, strain NOP13, stronger effect = lower value): 0.984 and 1 | normalized growth (locus YNL197C, strain WHI3, stronger effect = lower value): 0.977 and 1.01 | normalized growth (locus YNL224C, strain SQS1, stronger effect = lower value): 0.999 and 1.01 | normalized growth [78]: 1.02 | normalized growth (locus YOR083W, strain WHI5 (second series), stronger effect = lower value): 0.983 and 1.03 | normalized growth [79]: 1.05
